About 83,000 compounds went through this panel and 20% of them were active in at least one assay; those are over-represented in the sample as a whole.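 Negative percent growth values reflect cell death: -40 means 40% of the cells present at the start died, and -100 means all died.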 Unmarked numbers belong to inactive results. The source made the active and inactive calls.

The record followed here is PubChem BioAssay (NCI).

The subject of this experiment is EKVX NSCLC. Nature of the experiment: NCI-60 one-dose screen, 48 h (100 = growth as untreated, 0 = no growth, -100 = all killed). The note with it: 10 µM unless noted. The protocol: Growth inhibition of the EKVX human Non-Small Cell Lung tumor cell line is measured as a screen for anti-cancer activity. Cells are grown in 96 well plates and exposed to the test compound for 48 hours. Compounds are tested at a single concentration, which is 10^-5 M for most compounds. The reported endpoint is percent growth (GI% or GIPRCNT), where numbers from 0 - 100% represent growth inhibition, and numbers from -100% - 0 represent cell death. For example, a value of 40 represents 60% growth inhibition. A value of 0 means no net growth occurred over the course of the experiment. A value of -40 indicates 40% of cells at the beginning of the experiment died by the end of the experiment. A value of -100 means all cells are dead at the end of the experiment.
NCI-60 Human Tumor Cell Lines Screen was performed using the standard one-dose NCI protocol, which is described in more detail at https://dtp.cancer.gov/discovery_development/nci-60/default.htm.
Compounds with GIPRCNT values below 10 were considered active. Activity score was based on GIPRCNT using the following formula: […]
Score is 0 for GIPRCNT values of 100 or above, 50 for GIPRCNT values of 0, and 100 for GIPRCNT values of -100.
For `C=C1C(=O)O[C@H]2[C@H]1CC/C(COC(=O)NCc1[nH]nc3ccccc13)=C\CC[C@@]1(C)O[C@@H]21`, the growth is 50.1%.

Turning to `CCN1C(=O)N(CC)C2C1NN=c1s/c(=C\c3ccc(Br)cc3)c(=O)n12` (stereo not given), the growth was 38.2%. In the case of `CCN1C(=O)N(CC)C2C1NN=c1s/c(=C\c3ccco3)c(=O)n12` (stereo not given) it was 36.3%; in that of `COc1ccc2c(c1)N(Cc1ccc(Cl)cc1)CCC2N1CCCC1=O` (stereo not given), 36.9%; in that of `O=C(c1ccccc1)c1cccc(C(Br)Br)c1`, 107%.

Consider `O=C1N(Cc2ccccc2Cl)c2ccccc2C12NN=C(c1ccccc1)S2` (stereo not given), for which the growth is 58.1%. Then `CCCCCCCCCCCC1=NC(C)(C)CN1CCO`, with 68.7%. In the case of `NC(=O)c1ccc[n+](Cc2ccccc2)c1` it was 94%; in that of `COc1cnc2c(c1)C(=O)c1c-2n(CCCNC(C)C)c(=O)c2cc(Cl)ccc12`, -32.7% (active); in that of `Cc1ccc(C)c2c1SC1=NNC(Oc3ccc(Cl)cc3)=C(C#N)C(=N)N12`, 100%.

As for `O=[N+]([O-])c1ccc(N/N=C/c2ccccc2O)nc1`, the growth was 29.7%.

Turning to `CC1(C)OC2OC3C(CN)OC(c4ccccc4)OC3C2O1` (stereo not given), the growth is 103%. Regarding `CC(C)=CC[C@@H]1CC2(CC=C(C)C)C(=O)C(OC3(C(=O)c4ccccc4)C(=O)C4(CC=C(C)C)C[C@@H](CC=C(C)C)C(C)(C)C(CC=C(C)C)(C4=O)C3=O)(C(=O)c3ccccc3)C(=O)C(CC=C(C)C)(C2=O)C1(C)C` (stereo not given in full), the growth is 2.26% (active).

In the case of `O=C1OCC2=C1C(c1ccccc1)c1cc3c(cc1N2CCO)CCC3` (stereo not given), the growth was 22.7%. As to `COc1cc(C2CC(c3ccccc3)=NN2C=O)ccc1Oc1nc2c(c(=O)n(C)c(=O)n2C)n1C` (stereo not given), the growth was 74.1%.

Turning to `COc1ccc(-c2cc(C(=O)Nc3ccc(Br)cc3)nc3[nH]c(=O)sc23)cc1`, the growth was 37.2%. Consider `COc1cc(NC(=O)CSc2nc3ccc(Cl)cc3c(=O)n2-c2ccccc2)cc(OC)c1OC`, for which the growth was 76.4%. In the case of `O=C(O)c1ccccc1Oc1cc(-c2ccco2)nc(OCCN2CCOCC2)n1` it was 113%. Then `O=[N+]([O-])c1ccc(N/N=C\c2ccc(O)cc2O)nc1`, with 29.3%; and `COc1ccc2[nH]cc(C3(c4c[nH]c5ccc(OC)cc45)C(=O)Nc4ccc(Cl)cc43)c2c1`, with 43.5%; and `FC(F)(F)c1nn[nH]n1`, with 99.3%. In the case of `O=C1C(Cl)=C(Nc2cccc3ccccc23)C(=O)c2ccccc21` it was 74.4%; in that of `CCOCCNc1ccc(S(=O)(=O)c2ccc(N)cc2)cc1N`, 86.6%; in that of `O=C(c1ccccc1)C1OC1C(=O)c1ccccc1` (stereo not given), 81.3%. Turning to `Oc1c(C(Nc2cccc3ccccc23)c2ccccc2)ccc2cccnc12` (stereo not given), the growth was 31%. Then `CCN(CC)c1ccc(/C=N/NC(=O)C[N+](C)(C)C)cc1`, with 94.2%; and `CCCCCCCC/C=C/CCCCCCCC1=NC(C)(C)CN1c1ccccc1`, with 105%; and `CC[C@]1(O)C[C@H]2CN(CCc3c([nH]c4ccccc34)C(C(=O)OC)(c3cc4c(cc3OC)N(C)[C@H]3[C@@](O)(C(=O)OC)[C@H](OC(C)=O)[C@]5(CC)[C@@H]6C[C@@H]6CN6CC[C@]43[C@@H]65)C2)C1` (stereo not given in full), with 35.2%. Take `CC1=C(O)C(=O)CC1`: the growth was 96.2%.

As to `O=C(Nc1ccc([N+](=O)[O-])cc1)c1cc2ccccc2cc1O`, the growth is 2.38% (active). In the case of `COc1ncnc2[nH]cc(CN3CCN(c4ccc(F)cc4)CC3)c12` it was 97.9%. Then `CCCCCCCCCCCCCCCC1=NC(C)(C)CN1C(C)C`, with 5.51% (active); and `c1cc(C2CCCCC2)ccc1-c1cnc2nonc2n1`, with 37.3%; and `C[N+](C)(C)CC(=O)N/N=C\c1ccco1`, with 103%. Then `Cc1cccc(N=NC(=S)NNc2cccc(C)c2)c1`, with 98.3%.

With `CSc1ccc(/C=C2\C=C(CC(=O)NCc3ccc(C(=O)c4ccccc4)cc3)c3cc(F)ccc32)cc1`, the growth was 25.5%.

`CCC(=O)NC1=C(Cl)C(=O)C(NC(=O)CC)=C(Cl)C1=O`: the growth is 129%.

In the case of `O=C1Nc2ccccc2/C1=C\c1nc(C2CCN(S(=O)(=O)c3ccc(F)cc3)CC2)n2ccccc12`, the growth is 63.3%.

As for `Nc1ccc(C2=NNC(=O)Cc3cc4c(cc32)OCCO4)cc1Cl`, the growth is 63.9%. Then `COc1ccc(N=C2CSc3nnc(-c4cc(F)c(Cl)cc4Cl)n3N2)cc1`, with 10.8%.
